Activity calls are given as the source filed them. Unless noted, no rule for the calls is given here.
Experiments:
[1] = A549 cell viability effects, profiling panel, calcein-AM fluorescence, 48 h, basal (AID 1162); settings: higher = more signal; also: test concentration not given here
[2] = adipocyte viability effects, profiling panel, cell-based, 3T3-L1 adipocytes, calcein-AM fluorescence, 48 h, basal (AID 1163); settings: 3T3-L1 adipocytes viability, higher = more signal; also: test concentration not given here
[3] = HepG2 cell viability effects, profiling panel, calcein-AM fluorescence, 48 h, basal (AID 1164); settings: higher = more signal; also: test concentration not given here
[4] = MM1S cell viability effects, profiling panel, calcein-AM fluorescence, 48 h, basal (AID 1165); settings: higher = more signal;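 also: viability of MM1S multiple myeloma cells under basal unstimulated conditions; test concentration not given here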
[5] = basal RPMI8226 viability, no added stimulus, profiling panel, cell-based, calcein-AM fluorescence, 48 h, PK04 Diversity Set (AID 1166); settings: RPMI8226 myeloma viability, higher = more signal;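 also: cells grown under basal conditions without added stimulus; test concentration not given here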
[6] = basal HepG2 mitochondrial membrane potential changes, profiling panel, cell-based, JC-1 fluorescence, 24 h, 100 nL compound (AID 1167); settings: higher = more signal; also: test concentration not given here
[7] = basal 3T3-L1 adipocyte mitochondrial potential changes, profiling panel, cell-based, JC-1 fluorescence, 3T3-L1 adipocytes, 24 h, 100 nL compound (AID 1168); settings: JC-1 mitochondrial fluorescence, higher = more signal, called active from +8 up or from −8 down; also: test concentration not given here
[8] = basal RPMI8226 mitochondrial membrane potential changes, profiling panel, cell-based, JC-1 fluorescence, 24 h, 100 nL compound (AID 1169); settings: RPMI8226 myeloma, JC-1 mitochondrial potential fluorescence, higher = more signal; also: test concentration not given here
[9] = basal MM1S mitochondrial membrane potential changes, profiling panel, cell-based, JC-1 fluorescence, 24 h, 100 nL compound (AID 1170); settings: higher = more signal; also: test concentration not given here
[10] = A549 lung cancer cell viability effects, profiling panel, resazurin fluorescence, 24 h, PK04 Diversity Set (AID 1171); settings: higher = more signal, called active from +8 up or from −8 down; also: test concentration not given here
[11] = HepG2 liver cancer cell viability effects, profiling panel, resazurin fluorescence, 24 h, PK04 Diversity Set (AID 1172); settings: higher = more signal; also: test concentration not given here
[12] = basal S. cerevisiae growth modulation, no modifier, primary screen, OD600, strain BY4716, 24 h, basal condition (AID 1173); settings: OD600, 24 h, higher = more signal, called active from +8 up or from −8 down
[13] = MM1S myeloma cell viability, profiling panel, resazurin fluorescence, basal, 24 h, PK04 Diversity Set (AID 1174); settings: higher = more signal, called active from +8 up or from −8 down;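 also: MM1S multiple myeloma cell line; test concentration not given here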
[14] = target: Dihydroorotate dehydrogenase (quinone), mitochondrial (Plasmodium falciparum (isolate 3D7)) (UniProt Q08210); assay: PfDHODH enzyme inhibitors, primary screen, biochemical, C-terminal His tag, absorbance 600 nm (AID 1175); settings: DCIP absorbance 600 nm, higher = more signal, called active from +8 up or from −8 down;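 also: recombinant parasite enzyme with a five histidine tag at its C terminus; test concentration not given here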
[15] = P. aeruginosa biofilm formation inhibitors, primary screen, strain PAO1, LB-PBS medium, absorbance 600 nm (AID 1176); also: test concentration not given here; settings: P. aeruginosa PAO1 growth/biofilm, A600, 12 h; higher = more signal
[16] = S. cerevisiae RM11-1a growth modifiers, primary screen, strain RM11-1a, OD600, basal, 24 h (AID 1177); settings: OD600, 24 h, higher = more signal, called active from +8 up or from −8 down;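 also: cultures grown under basal conditions with no added stressor; test concentration not given here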
[17] = E. coli acrAB mutant growth effects, primary screen, E. coli filamentation inducers, strain DRC39, OD650, 24 h (AID 1178); settings: higher = more signal, called active from +8 up or from −8 down;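 also: growth measured as culture turbidity by optical density at 650 nm; test concentration not given here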
[18] = E. coli acrAB mutant growth effects, primary screen, E. coli filamentation inducers, strain DRC39, OD650, 48 h (AID 1179);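 also: screen aims at cell division blockers that make cells filament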; settings: E. coli DRC39 delta-acrAB growth, higher = more signal, called active from +8 up or from −8 down
[19] = RPMI8226 myeloma cell viability, profiling panel, resazurin fluorescence, basal, 24 h, PK04 Diversity Set (AID 1180); settings: higher = more signal;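 also: RPMI8826 multiple myeloma cell line at 5000 cells per well; test concentration not given here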
[20] = target: E3 ubiquitin-protein ligase XIAP (Homo sapiens) (UniProt P98170); assay: XIAP binders, primary screen, biophysical, small-molecule microarray, fluorescence 635 nm (AID 1181); settings: small-molecule microarray binding, higher = more signal;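 also: score merges 667 nm emission and signal to noise over triplicate slides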
E3 ubiquitin-protein ligase XIAP (Homo sapiens), sequence (P98170 whole entry, looked up): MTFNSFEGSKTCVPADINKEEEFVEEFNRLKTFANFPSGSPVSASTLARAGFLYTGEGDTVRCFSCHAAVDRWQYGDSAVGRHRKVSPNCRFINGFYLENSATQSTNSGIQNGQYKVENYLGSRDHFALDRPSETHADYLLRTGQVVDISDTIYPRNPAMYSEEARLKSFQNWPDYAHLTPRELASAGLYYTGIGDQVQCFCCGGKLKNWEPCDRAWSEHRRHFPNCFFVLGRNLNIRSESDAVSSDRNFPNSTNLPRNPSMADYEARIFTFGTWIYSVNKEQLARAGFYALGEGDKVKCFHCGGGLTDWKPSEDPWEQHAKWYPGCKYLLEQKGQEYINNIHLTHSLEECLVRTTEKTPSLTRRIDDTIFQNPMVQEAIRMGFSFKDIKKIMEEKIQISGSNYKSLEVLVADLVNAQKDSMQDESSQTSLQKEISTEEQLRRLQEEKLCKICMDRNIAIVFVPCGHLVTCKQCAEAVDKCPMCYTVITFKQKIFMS

Dihydroorotate dehydrogenase (quinone), mitochondrial (Plasmodium falciparum (isolate 3D7)), sequence (Q08210 whole entry, looked up): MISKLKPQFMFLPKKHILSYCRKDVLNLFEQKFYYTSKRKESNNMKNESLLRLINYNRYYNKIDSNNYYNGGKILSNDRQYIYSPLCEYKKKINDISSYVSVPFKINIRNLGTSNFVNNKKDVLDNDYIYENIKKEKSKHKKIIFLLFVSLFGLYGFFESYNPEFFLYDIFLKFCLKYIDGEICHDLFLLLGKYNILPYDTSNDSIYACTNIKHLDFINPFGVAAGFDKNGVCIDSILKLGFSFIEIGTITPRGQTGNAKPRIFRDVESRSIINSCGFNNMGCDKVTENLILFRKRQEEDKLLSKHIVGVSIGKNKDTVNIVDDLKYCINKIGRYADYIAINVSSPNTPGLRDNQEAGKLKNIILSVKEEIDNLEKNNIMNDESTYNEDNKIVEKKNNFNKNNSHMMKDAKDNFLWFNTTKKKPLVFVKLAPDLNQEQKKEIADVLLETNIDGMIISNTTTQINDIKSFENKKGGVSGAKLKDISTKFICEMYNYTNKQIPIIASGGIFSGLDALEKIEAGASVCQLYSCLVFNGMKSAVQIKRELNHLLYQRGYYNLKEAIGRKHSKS

Row | SMILES | z-score [1] | z-score [2] | z-score [3] | z-score [4] | z-score [5] | z-score [6] | z-score [7] | z-score [8] | z-score [9] | z-score [10] | z-score [11] | z-score [12] | z-score [13] | composite z-score [14] | z-score [15] | z-score [16] | z-score [17] | z-score [18] | z-score [19] | composite z-score [20]
1 | CC(C)=CCCC(C)=CCON=C1C[C@@H](O)[C@@H](O)[C@@H]2[C@@H]3C(=O)N(c4cccc(Oc5ccccc5)c4)C(=O)[C@@H]3CC[C@@H]12 | -1.19 | 0.18 | -0.795 | -2.22 | -3.96 | -1.26 | 0.641 (inactive) | -0.805 | 0.251 | 0.919 (inactive) | 0.171 | -1.86 (inactive) | 0.815 (inactive) | -2.48 (inactive) | 0.0001 (inactive) | -0.556 (inactive) | 0.615 (inactive) | -0.923 (inactive) | -0.198 | 0.0368
2 | COC(=O)CC=C[C@@H](C)[C@@H](C=NO[C@H](C)c1cn([C@@H]2COC[C@H]2O)nn1)NS(=O)(=O)c1ccc(C)cc1 | 0.802 | -0.628 | 1.16 | 0.111 | 0.188 | -0.156 | 0.766 (inactive) | 0.556 | -1.25 | -1.14 (inactive) | -1.37 | -0.335 (inactive) | -1.34 (inactive) | -0.753 (inactive) | 0.301 (inactive) | 0.278 (inactive) | 0.524 (inactive) | 1.29 (inactive) | -0.687 | -0.267
3 | CO[C@@H]1COC(=O)CC=C[C@H](C)[C@H](OC)COC(=O)[C@H](C)NC(=O)CC=C[C@H]1C | 0.296 | 0.256 | 0.64 | -0.0284 | 0.403 | 0.904 | -0.878 (inactive) | 0.403 | 0.273 | 0.932 (inactive) | 0.774 | -0.486 (inactive) | 0.978 (inactive) | -0.165 (inactive) | -0.638 (inactive) | -0.363 (inactive) | 0.853 (inactive) | -0.0907 (inactive) | 0.453 | 0.0264
4 | C[C@@H](c1ccccc1)N1C(=O)[C@H]2[C@H]3[C@H](O)[C@H](O)CC(=O)[C@H]3CC[C@H]2C1=O | 0.614 | 0.205 | 0.92 | 0.358 | -0.094 | 0.311 | 1.27 (inactive) | -0.826 | 1.05 | 0.288 (inactive) | -0.137 | -0.491 (inactive) | 0.162 (inactive) | -0.736 (inactive) | 0.128 (inactive) | -0.218 (inactive) | 0.366 (inactive) | 0.53 (inactive) | 0.033 | 0.0641
5 | COc1ccc(COC(=O)NN=C2C[C@@H](O)[C@@H](O)[C@@H]3[C@@H]4C(=O)N(Cc5ccccc5)C(=O)[C@@H]4CC[C@H]23)cc1 | 0.203 | 0.649 | -0.462 | 0.451 | -1.27 | 0.646 | -0.585 (inactive) | 0.365 | -0.592 | 1.03 (inactive) | 1.35 | 0.3 (inactive) | 1.28 (inactive) | -0.307 (inactive) | 0.07 (inactive) | -0.629 (inactive) | 0.426 (inactive) | -0.463 (inactive) | 0.635 | 0.152
6 | O=C1C[C@@H](O)[C@@H](O)[C@@H]2[C@@H]3C(=O)N(Cc4ccc5c(c4)OCO5)C(=O)[C@@H]3CC[C@H]12 | 0.474 | 1.46 | 0.517 | 0.0737 | -0.0121 | -0.0331 | -0.221 (inactive) | 0.522 | 1.37 | -0.0495 (inactive) | 0.201 | 0.0442 (inactive) | -0.0254 (inactive) | -0.564 (inactive) | -0.0121 (inactive) | -0.545 (inactive) | -0.494 (inactive) | -0.389 (inactive) | -0.0372 | -0.152
7 | CCOC(=O)[C@H](CC(C)C)NC(=O)CCC1CC(OC(=O)NCc2cccc3ccccc23)CC2(CCCC(COC(=O)NCc3cccc(C(F)(F)F)c3)O2)O1 (stereo not given in full) | -0.442 | -0.302 | 0.8 | 0.484 | 0.38 | 0.936 | 0.346 (inactive) | 0.0118 | -0.851 | -0.75 (inactive) | -0.189 | -0.31 (inactive) | 0.0223 (inactive) | -0.161 (inactive) | 0.687 (inactive) | 0.388 (inactive) | 0.939 (inactive) | 1.08 (inactive) | 0.639 | -0.206
8 | CCCNC(=O)OC[C@H]1O[C@H](CCON=C(C)C)C=C[C@@H]1Oc1ccc(OC)cc1 | 0.171 | 0.008 | -0.0737 | -0.39 | 0.0566 | -1.57 | -1.43 (inactive) | 0.255 | 0.276 | 0.095 (inactive) | -0.131 | -2.44 (inactive) | -0.112 (inactive) | -0.411 (inactive) | 0.736 (inactive) | -0.0159 (inactive) | 0.675 (inactive) | -1.4 (inactive) | -0.331 | -0.0859
9 | COc1ccc(COC(=O)NN=C2C[C@@H](O)[C@@H](O)[C@@H]3[C@@H]4C(=O)N(c5cccc(Oc6ccccc6)c5)C(=O)[C@@H]4CC[C@@H]23)cc1 | 0.226 | -0.518 | -0.826 | 0.754 | 0.196 | -0.767 | -0.0215 (inactive) | 0.587 | -0.442 | 0.166 (inactive) | 0.702 | 0.968 (inactive) | 0.106 (inactive) | 0.861 (inactive) | -0.282 (inactive) | 1.65 (inactive) | -0.401 (inactive) | -0.587 (inactive) | 0.45 | -0.22
10 | COC(=O)CC=C[C@@H](C)[C@@H](C=NOCC[C@@H]1C=C[C@H](OC(C)=O)[C@@H](COC(C)=O)O1)NS(=O)(=O)c1ccc(C)cc1 | 0.498 | 0.037 | -0.726 | 0.212 | -0.128 | -0.716 | -1.63 (inactive) | 0.533 | 0.0173 | -0.364 (inactive) | -0.564 | 0.705 (inactive) | -0.602 (inactive) | 0.33 (inactive) | 0.453 (inactive) | 0.193 (inactive) | 0.336 (inactive) | 0.402 (inactive) | -0.393 | 0.0374
11 | CCOC(=O)[C@H](CC(C)C)NC(=O)CCC1CC(OC(=O)NCc2cccc3ccccc23)CC2(CCCC(COC(=O)NCCC(C)C)O2)O1 (stereo not given in full) | 2.25 | 0.944 | 0.312 | -3.2 | -1.05 | 0.162 | 0.199 (inactive) | -0.17 | -1.27 | 0.169 (inactive) | 0.232 | -2.17 (inactive) | 0.771 (inactive) | -2.64 (inactive) | 0.131 (inactive) | -3.91 (inactive) | -0.259 (inactive) | -0.457 (inactive) | -0.286 | 0.117
12 | O=C1[C@H]2[C@H]3[C@H](O)[C@H](O)CC(=NOC[C@@H](O)COCc4ccco4)[C@@H]3CC[C@H]2C(=O)N1C[C@@H]1CCCO1 | 0.863 | -1.2 | -0.128 | 0.524 | -0.295 | 0.607 | 1.25 (inactive) | -0.32 | -0.796 | 0.0753 (inactive) | 0.188 | 0.408 (inactive) | 0.59 (inactive) | 0.121 (inactive) | -0.662 (inactive) | 1.1 (inactive) | 0.93 (inactive) | 1.14 (inactive) | -0.256 | 0.137
13 | C#CCCCON=C1C[C@@H](O)[C@@H](O)[C@@H]2[C@@H]3C(=O)N(c4cccc(Oc5ccccc5)c4)C(=O)[C@@H]3CC[C@H]12 | 1.08 | 0.139 | 0.411 | 0.632 | 0.116 | 0.862 | 0.57 (inactive) | -0.263 | -1.29 | 0.19 (inactive) | 0.331 | -0.351 (inactive) | 1.08 (inactive) | -1.48 (inactive) | 0.553 (inactive) | -0.0064 (inactive) | 0.899 (inactive) | 0.401 (inactive) | 1.94 | -0.0832
14 | O=C(NN=C1C[C@@H](O)[C@@H](O)[C@@H]2[C@@H]3C(=O)N(C4CCCCC4)C(=O)[C@@H]3CC[C@H]12)OCc1ccccc1 | 0.215 | 0.0766 | -0.822 | -0.816 | -0.284 | -1.14 | -0.458 (inactive) | 0.219 | 0.703 | -0.401 (inactive) | -0.383 | 0.112 (inactive) | -0.531 (inactive) | -0.135 (inactive) | 0.307 (inactive) | -0.182 (inactive) | 0.061 (inactive) | -0.0133 (inactive) | -0.901 | 0.0942
15 | CCOC(=O)[C@H](Cc1ccccc1)NC(=O)CCC1CC(OC(=O)NCCc2ccc(F)cc2)CC2(CCCC(COC(=O)NCc3ccccc3)O2)O1 (stereo not given in full) | 0.199 | -0.765 | -0.12 | 0.399 | -0.816 | 0.968 | 0.509 (inactive) | -0.191 | -0.266 | 0.56 (inactive) | 0.567 | -0.298 (inactive) | 0.159 (inactive) | -0.447 (inactive) | 0.013 (inactive) | 0.694 (inactive) | 0.321 (inactive) | -0.158 (inactive) | -0.0066 | -0.0525
16 | C#CCCCON=C1[C@H]2CCn3c(=O)n(-c4ccccc4)c(=O)n3[C@H]2[C@H](O)[C@@H]2O[C@H]12 | -0.212 | 0.356 | 1.09 | 0.0128 | -0.352 | 0.85 | 0.182 (inactive) | 1.03 | -0.61 | -1.39 (inactive) | -0.775 | -1.34 (inactive) | -2.23 (inactive) | -1.16 (inactive) | 0.352 (inactive) | -1.93 (inactive) | -0.536 (inactive) | -0.231 (inactive) | -1.7 | -0.147
